aSyn UTR act: Activators via SNCA 5'UTR binding, MLPCN. alpha-synuclein 5'UTR reporter, activators screen. 300,000 compounds, 7.1% hits. activity score, % (tested at 7.5 µM), hits read low; in the data active means activity score below about -60%
Starred values were filed as active, the others as inactive. A selection follows.

SMILES	aSyn UTR act
Cc1cc(NCCN2CCOCC2)c2ccc3ccccc3c2n1	-132*
Cc1nc(-c2ccc(NC(=O)c3ccccc3C)cc2)cs1	-123*
O=C(NCc1cccs1)Nc1ccc(Cl)cc1	-99*
Cc1ccc(C(=O)CSc2nnc(-c3ccco3)n2Cc2ccccc2)cc1	-97*
COCC1CCCCN1C(=O)c1ccc2oc(CCCc3ccccc3)nc2c1 (stereo not given)	-86*
COc1ccc(CCNC(=O)c2ccc(Cl)cc2Cl)cc1OC	-99*
COc1ccc(-c2nnc(SCC(=O)N3CCCC3)o2)c(OC)c1	-83*
O=C(CCc1nnc(CCCc2ccccc2)o1)NC(C1CC1)C1CC1	-146*
Cc1ccc(OCCCn2c(=O)sc3ccccc32)cc1	-65*
CCN(C(=O)COC(=O)/C=C/c1cnc2ccccc2n1)c1ccccc1	-65*
Cc1cc(N2CCN(C)CC2)ccc1NC(=O)c1c2c(nc3ccccc13)CCN(Cc1ccccc1)C2	92
O=C(Nc1cccnc1Cl)c1cc2ccccc2o1	-166*
Cc1ccccc1OCC(=O)Nc1ccc2c(c1)OCCO2	-180*
O=C(Cc1ccc(Br)cc1)N1CCCCCC1	-176*
Cc1ccc(C(=O)NC2CCc3ccccc3C2=O)cc1 (stereo not given)	-169*
COc1ccc(-c2cc3ccccc3oc2=O)cc1NC(=O)c1ccc(Br)o1	-94*
O=C1/C(=C\Nc2ccc(Cl)cc2)CCN1c1ncccn1	-158*
COc1ccc2c(Cl)c(C(=O)NC3CCS(=O)(=O)C3)sc2c1 (stereo not given)	-80*
CN(c1ccc(O)cc1)c1nc(O)c(C2=c3ccccc3=NC2=O)s1	-155*
O=C(N/N=C/c1cccs1)c1cccc(NC(=O)c2ccc(Cl)cc2)c1	59
CCC(=O)NCCc1nc2cc(NC(=O)c3ccc(Cl)cc3)ccc2n1C	-175*
CC(Cc1cccs1)NC(=O)Nc1ccc(Cl)c(Cl)c1 (stereo not given)	-90*
CC(=O)c1cccc(NC(=S)NC(=O)c2ccc(Cl)cc2)c1	-131*
Cc1nn(C)c(C(=O)Nc2ccc(Br)cc2F)c1Br	-110*
Cc1cc(C(=O)CN2C(=O)NC3(CCCCC3C)C2=O)c(C)n1Cc1cccs1 (stereo not given)	-165*
SMILES	aSyn UTR act
Cc1ccccc1Nc1nc(N)nc(CSc2ccc(F)cc2)n1	-125*
Cc1cccc(-c2cnn(-c3ccccc3)c2N)c1	-129*
Cc1ccccc1C(=O)Nc1nnc(SC(C)C)s1	-97*
Cc1ccccc1OCC(O)CNC1CCC(NCC(O)COc2ccccc2C)CC1 (stereo not given)	99
O=C(Nc1cc2c(cc1Cl)OCCCO2)c1ccco1	-144*
CCOC(=O)c1ccc(NC(=O)N2CCc3ccccc32)cc1	-189*
CCN(CC)c1ccc(/C=C(/C#N)c2nc3ccccc3[nH]2)c(OC(C)C)c1	-211*
COc1ccc(NC(=O)Cc2ccccc2)cc1	-101*
O=C(NCc1ccco1)c1cc(-c2ccccc2)on1	-161*
CC(=O)c1cccc(Nc2nc(-c3cccnc3)cs2)c1	-230*
CC(C)(C)NC(=O)Nc1ccc2nccnc2c1	-96*
C=CCn1c(C)cc(C(=O)CSc2n[nH]c(N)n2)c1C	-79*
Clc1ccccc1/C=C/c1nc(-c2ccccn2)no1	104
C/C(=N\Nc1nc2ccccc2[nH]1)c1ccc(C)o1	-237*
Cc1ccn2cc(CSc3ccccc3)nc2c1	-88*
O=C(N/N=C/c1ccccc1O)NC12CC3CC(CC(C3)C1)C2	-168*
O=C(N/N=C/c1cc([N+](=O)[O-])ccc1O)c1cccc2cc[nH]c12	68
COc1ccc(C2=Nn3c(nnc3-c3ccccc3OC)SC2)cc1OC	107
c1ccc(-c2nnc(-c3ccco3)o2)cc1	-137*
O=S(=O)(c1ccc(NC(=S)Nc2ccc3c(c2)OCO3)cc1)N1CCOCC1	-227*
C=CC[n+]1c(-c2ccc(C)cc2)csc1Nc1ccc(NC(C)=O)cc1	100
O=C(Cc1ccccc1[N+](=O)[O-])NCc1ccc(Cl)cc1Cl	-142*
Cc1ccc2c(Cl)c(C(=O)NCC3CCCO3)sc2c1 (stereo not given)	-137*
O=C(Nc1ccc2c(c1)OCO2)c1cnc2n(c1=O)CCS2	-125*
Cc1[nH]n(-c2nc(-c3ccc(Cl)cc3)cs2)c(=O)c1N=Nc1ccc(O)cc1	-118*
SMILES	aSyn UTR act
COc1ccc(COc2cccc(C=O)c2)cc1	-69*
Fc1ccccc1-c1nc(-c2ccncc2)no1	-116*
Clc1ccc(-c2nnc(-c3ccc(Br)o3)o2)c(Cl)c1	-192*
CCC1CCC(NC(=O)Nc2cccc(OC)c2)CC1 (stereo not given)	-193*
CC(=O)c1c(C)[nH]c(C(=O)OCc2ccc(F)cc2Cl)c1C	-68*
O=C(Nc1ccccc1)Nc1nnc(-c2cccs2)s1	-182*
COc1ccccc1C(=O)Nc1nc(-c2cccs2)c(NC(C)=O)s1	-128*
C=CCn1cccc(C(=O)Nc2ccc(OC)c(Cl)c2)c1=O	-84*

Source: PubChem (Broad Institute)
